Calls of active or inactive are those of the source.
Experiment: plasmodial surface anion channel blockers, osmotic lysis – cell-based, P. falciparum Indochina, OD700, 2 h, primary screen (AID 1155);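 further: lysis reports solute entry through the parasite surface anion channel PSAC; channel blockers reduce lysis of infected cells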
Conditions: P. falciparum Indochina infected erythrocytes, higher = more signal, called active from +8 up or from −8 down

z-score, inactive:
C=CCNC(=O)[C@H]1[C@@H]2C(=O)O[C@@H](c3ccccc3)[C@@H](c3ccccc3)N2[C@@H](c2ccc(O)cc2)[C@]12C(=O)Nc1ccc(C#CCC(C(=O)OC)C(=O)OC)cc12 1.51
C[C@]1(C(=O)O)c2ccccc2C(=O)N(Cc2cc(C(F)(F)F)cc(C(F)(F)F)c2)[C@H]1c1ccc(CO)cc1 0.168
C=CCOC(=O)[C@H]1[C@@H]2C(=O)O[C@@H](c3ccccc3)[C@@H](c3ccccc3)N2[C@@H](c2ccc(OCCOC(=O)[C@H]3C[C@H]4C(=O)NCC(=O)N4[C@H]3c3ccc(O)cc3)cc2)[C@]12C(=O)Nc1ccccc12 1.3
COc1ccc([Si](C)(C)[C@H]2[C@H](CC(=O)N3CCC[C@H]3CO)O[C@@]3(C(=O)N(Cc4cccc(N5CCCCC5=O)c4)c4ccccc43)[C@@H]2C)cc1 0.57
C=CCNC(=O)[C@H]1[C@@H]2C(=O)O[C@@H](c3ccccc3)[C@@H](c3ccccc3)N2[C@@H](c2ccc(O)cc2)[C@]12C(=O)N(C(=O)OCCOC)c1ccc(C#Cc3ccc(OC)cc3)cc12 1.28
O=C(CS)NCCCCCCNC(=O)[C@H]1C[C@H]2C(=O)NCC(=O)N2[C@H]1c1cccc(OCCO)c1 -0.151
COc1cc(Cc2cc3c(c(-c4ccccc4)n2)[Si](C(C)C)(C(C)C)OC3)cc(OC)c1OC 0.702
Cc1c(NC(=O)/C(C#N)=C/C=C/c2ccc([N+](=O)[O-])cc2)c(=O)n(-c2ccccc2)n1C 0.636
CCOC(=O)C[C@H]1[C@H](OC(=O)c2ccccc2-c2ccccc2)[C@@H](NC(=O)CC(C)C)c2cc(OCCCO)ccc2N1C(=O)c1ccccc1 -1.7
COCCOC(=O)N1C(=O)[C@@]2(c3cc(C#CCNC(N)=O)ccc31)[C@H](c1ccc(O)cc1)N1[C@H](c3ccccc3)[C@H](c3ccccc3)OC(=O)[C@H]1[C@@H]2C(=O)N1CCc2cc(OC)c(OC)cc2C1 0.13

Experiment: changes in parasitized red cell lysis, either direction – P. falciparum Indochina, OD700, 3 h, PSAC antagonist project, primary screen (AID 1156)
Conditions: P. falciparum-infected erythrocytes, osmotic lysis, higher = more signal, called active from +8 up or from −8 down

z-score, inactive:
COC(=O)[C@@]1(Cc2ccc(F)cc2)[C@H]2c3cc(C(=O)N(C)C)n(CCF)c3C[C@H]2CN1C(=O)c1ccccc1 -1.04
COC(=O)[C@@]1(Cc2ccccc2)[C@H]2c3cc(C(=O)N(C)C)n(Cc4ccc(Cl)c(C(F)(F)F)c4)c3C[C@H]2CN1C(=O)c1ccccc1 0.453
COc1ccc(NN2C(C(O)c3ccc(F)cc3)C=CC3C(=O)N(C4CCCCC4)C(=O)C32)cc1 (stereo not given) 0.37
[N-]=[N+]=NCc1ccccc1C[C@@]1(C(N)=O)N=C(c2ccc(OCCCO)cc2)O[C@@H]1c1ccccc1N=[N+]=[N-] 1.81
O=C1O[C@H](c2ccccc2)[C@H](c2ccccc2)N2[C@H]1[C@@H](C(=O)Nc1nc3ccccc3s1)[C@]1(C(=O)Nc3ccccc31)[C@H]2c1ccccc1OCCO -5.41
CC(C)c1ccc(NN2C(C(O)C(C)c3ccccc3)C=CC3C(=O)N(c4ccccc4)C(=O)C32)cc1 (stereo not given) 0.215
COCCCNC(=O)[C@]1(Cc2ccccc2N=[N+]=[N-])N=C(c2ccc(OCCCO)cc2)O[C@@H]1c1ccccc1 2.38
COC(=O)[C@@]1(Cc2ccc(OC)cc2)[C@H]2c3cc(C(=O)N(C)C)n(Cc4c(CO)[nH]cc(C)c4=O)c3C[C@H]2CN1C(=O)c1ccccc1 0.072
COC(=O)C(CC#Cc1ccc2c(c1)[C@]1(C(=O)N2)[C@H](c2ccc(OCCO)cc2)N2[C@H](c3ccccc3)[C@H](c3ccccc3)OC(=O)[C@H]2[C@@H]1C(N)=O)C(=O)OC -0.623
O=C1N(Cc2ccccc2)Cc2ccccc2C[C@@]12COC(c1ccc(OCCCO)cc1)=N2 3.72
COCCCNC(=O)[C@@]1(c2ccc([N+](=O)[O-])cc2)CC(=O)N(C2CCCCC2)[C@@H]1c1ccc(CO)cc1I 3.44
CO[C@H]1O[C@H](CO)[C@@H](OC(=O)Nc2ccccc2)[C@@H]2OC(=O)[C@@H](Cc3ccccc3)C/C=C/C[C@H](Cc3ccccc3)C(=O)O[C@@H]12 0.288
O=C1O[C@@H](c2ccccc2)[C@@H](c2ccccc2)N2[C@@H](c3ccc(OCCO)cc3)[C@]3(C(=O)Nc4ccc(C#CC5=CCCCC5)cc43)[C@@H](C(=O)Nc3nc4ccccc4s3)[C@H]12 1.92
COCCOC(=O)N1C(=O)[C@@]2(c3cc(C#CC4(O)CCCCCC4)ccc31)[C@H](C(N)=O)[C@H]1C(=O)O[C@H](c3ccccc3)[C@H](c3ccccc3)N1[C@@H]2c1ccc(OCCO)cc1 0.843
COC(=O)C(CC#Cc1ccc2c(c1)[C@]1(C(=O)N2)[C@H](C(N)=O)[C@H]2C(=O)O[C@H](c3ccccc3)[C@H](c3ccccc3)N2[C@@H]1c1ccccc1OCCO)C(=O)OC 1.02
Cc1ccc(S[C@]2(C(=O)NCC(C)C)CC(=O)N(C(C)C)[C@@H]2c2ccc(CO)cc2I)cc1 0.504
CN1C2C=C(c3ccc(CO)cc3)C(C3C(=O)N(C(N)=O)C(=O)C32)C1C1CC1 (stereo not given) -0.103
[N-]=[N+]=NCc1ccccc1[C@H]1OC(c2ccc(OCCCO)cc2)=N[C@@]1(CCS(=O)(=O)c1ccccc1)C(=O)O 0.471
COC(=O)[C@@]1(Cc2ccc(F)cc2)[C@H]2c3cc(C(=O)N4CCCC4)n(Cc4ccc(OC(F)(F)F)cc4)c3C[C@H]2CN1C(=O)c1ccccc1 -0.194
C[N+](C)(C)CCCC[C@@H]1NC(=O)[C@H]2C[C@@H](C(=O)O)[C@@H](c3ccc(O)cc3)N2C1=O -2.47
CN1C(=O)C2CC=C(C3=CCO[C@@H]3[C@H]3CCCN3S(=O)(=O)c3ccccc3[N+](=O)[O-])CC2C1=O (stereo not given in full) -0.604
COC(=O)[C@@]1(Cc2ccc(F)cc2)[C@H]2c3cc(C(=O)N4CCCC4)n(Cc4ccc(C(F)(F)F)nc4)c3C[C@H]2CN1C(=O)c1ccccc1 2.16
C=C(CCCC)/C(=C/C[C@@H](OC(C)=O)c1cccc(OCCO)c1)c1cc(C(=O)OC)ccc1OC 1.42
O=C/C=C/c1ccc(-c2ccccc2)cc1 -0.103
O=C1O[C@H](c2ccccc2)[C@H](c2ccccc2)N2[C@H]1[C@@H](C(=O)N1CCCCCCC1)[C@]1(C(=O)Nc3ccc(C#CCCO)cc31)[C@H]2c1ccc(O)cc1 0.0261
C=CCNC(=O)[C@H]1[C@@H]2C(=O)O[C@@H](c3ccccc3)[C@@H](c3ccccc3)N2[C@@H](c2ccc(O)cc2)[C@]12C(=O)Nc1ccc(C#CCC(C(=O)OC)C(=O)OC)cc12 0.416
C[C@]1(C(=O)O)c2ccccc2C(=O)N(Cc2cc(C(F)(F)F)cc(C(F)(F)F)c2)[C@H]1c1ccc(CO)cc1 -0.173
C=CCOC(=O)[C@H]1[C@@H]2C(=O)O[C@@H](c3ccccc3)[C@@H](c3ccccc3)N2[C@@H](c2ccc(OCCOC(=O)[C@H]3C[C@H]4C(=O)NCC(=O)N4[C@H]3c3ccc(O)cc3)cc2)[C@]12C(=O)Nc1ccccc12 2.3
COc1ccc([Si](C)(C)[C@H]2[C@H](CC(=O)N3CCC[C@H]3CO)O[C@@]3(C(=O)N(Cc4cccc(N5CCCCC5=O)c4)c4ccccc43)[C@@H]2C)cc1 0.318
C=CCNC(=O)[C@H]1[C@@H]2C(=O)O[C@@H](c3ccccc3)[C@@H](c3ccccc3)N2[C@@H](c2ccc(O)cc2)[C@]12C(=O)N(C(=O)OCCOC)c1ccc(C#Cc3ccc(OC)cc3)cc12 -0.829
O=C(CS)NCCCCCCNC(=O)[C@H]1C[C@H]2C(=O)NCC(=O)N2[C@H]1c1cccc(OCCO)c1 -1.92
COc1cc(Cc2cc3c(c(-c4ccccc4)n2)[Si](C(C)C)(C(C)C)OC3)cc(OC)c1OC 0.84
Cc1c(NC(=O)/C(C#N)=C/C=C/c2ccc([N+](=O)[O-])cc2)c(=O)n(-c2ccccc2)n1C 0.206
CCOC(=O)C[C@H]1[C@H](OC(=O)c2ccccc2-c2ccccc2)[C@@H](NC(=O)CC(C)C)c2cc(OCCCO)ccc2N1C(=O)c1ccccc1 -1.27
COCCOC(=O)N1C(=O)[C@@]2(c3cc(C#CCNC(N)=O)ccc31)[C@H](c1ccc(O)cc1)N1[C@H](c3ccccc3)[C@H](c3ccccc3)OC(=O)[C@H]1[C@@H]2C(=O)N1CCc2cc(OC)c(OC)cc2C1 0.018
